# Experimental data published in PubChem BioAssay (NCATS).
# A number with no mark means an inactive call. Results filed as inconclusive are left out. Entries that show only a call come without a potency. Calls of active or inactive are those of the source. Calls come from the whole dose curve; as a rule, active = well fitted curve in the direction sought with a large enough effect; inconclusive = small, poorly fitted or top-dose-only effect, or another doubt; inactive = no such curve, though single readings can be large; an effect the other way counts as inactive or inconclusive.
# Columns and labels:
# [1] = system: Zika virus NS2B-NS3 protease (linked construct); experiment: Primary screen NINDS Rhodamine qHTS for Zika virus inhibitors (AID 1347160); note: nearly all actives have a fitted effect of over 55% in size
# How it was run: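 Enzyme (25 nM, linked NS2B-NS3) was preincubated 15 min with compound in 10 mM Tris-HCl pH 8.0, 0.01% Tween 20. Rhodamine110 substrate (1.5 microM) was then added and fluorescence read at start and after 15 min.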
# [2] = biological target: Calcium and integrin-binding protein 1 (Homo sapiens) (UniProt Q99828); experiment: Primary qHTS for Identification of Calcium Integrin Binding Protein 1 (CIB1) Competitor (AID 1508620);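 note: GST tagged CIB1 binding a fluorescein labelled alphaIIb integrin peptide tracer; top concentration of the series differs between compounds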
# How it was run: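 Fluorescence polarization competition: CIB1-GST (1 uM final) preincubated with compound 15 min at room temperature, then FITC-labeled alphaIIb peptide (100 nM final) added for another 15 min. Polarization read at Ex 480/Em 540.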
# [3] = biological target: Glutathione peroxidase 1 (Homo sapiens) (UniProt P07203); experiment: Primary qHTS Assay for Inhibitors of Recombinant Selenoprotein Glutathione Peroxidase 1 (GPX1) (AID 1845191); note: nearly all actives have a fitted effect of over 65% in size
# How it was run: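 GPX1 10 nM, GR 100 nM, GSH 1 mM, NADPH 0.5 mM, CHP 0.5 mM (final). 30-min cpd preincubation, RT. Ex340/Em450 read t=0, t=15 min.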
# [4] = biological target: Phospholipid hydroperoxide glutathione peroxidase GPX4 (Homo sapiens) (UniProt P36969); experiment: Primary qHTS Assay for Inhibitors of Recombinant Selenoprotein Glutathione Peroxidase 4 (GPX4) (AID 1845192); note: nearly all actives have a fitted effect of over 65% in size
# How it was run: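 qHTS, GR-coupled: GPX4 200 nM + cpd 30 min RT → GSH 1 mM, NADPH 0.5 mM, GR 100 nM → CHP 0.5 mM start; fluor 340/450 at t0 and t15 min; no-enzyme wells as control.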
# [5] = biological target: Luciferin 4-monooxygenase (Photinus pyralis) (UniProt P08659); experiment: Primary firefly luciferase (FLuc) qHTS assay for identification of artifact compounds. (AID 1845220); conditions: outcome: dose series up to 54.1 µM unless noted; note: nearly all actives have a fitted effect of over 60% in size
# How it was run: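 In this counter-screen for luciferase artifacts, test compounds met substrate (10 uM each luciferin and ATP) before 10 nM enzyme started the reaction. Light output was measured 5 min later.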
# [6] = Primary fluorescence-based thiol-reactive (MSTI) qHTS assay for identification of artifact compounds. (AID 1845221); note: nearly all actives have a fitted effect of over 65% in size; note: potency is the fitted concentration of half-maximal effect
# How it was run: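 MSTI probe at 4 uM final in 2% DMSO/PBS pH 7.4; compounds, 1 h at room temperature in dark. Fluorescence Ex/Em 525/598 nm, normalised to Acetyl-MSTI and MSTI, fitted to 4-parameter Hill.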
# [7] = system: Nanoluciferase (engineered Oplophorus gracilirostris luciferase); experiment: Primary Nanoluciferase (NLuc) qHTS assay for identification of artifact compounds. (AID 1845222);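 note: NLuc secreted into diluted conditioned medium of S16 cells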
# How it was run: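 Using secreted nanoluciferase in S16 culture medium (0.22 um filtered, 1:55 dilution), compounds were preincubated 15 min at RT. Signal was generated with Nano-Glo reagent (1:100) over 5 min.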
# CRL-7250 = normal cell line; experiment: Cytotoxic Profiling of Annotated Libraries Using Quantitative High-Throughput Screening (AID 1296008); conditions: Five cell lines viability, CellTiter-Glo ATP luminescence, 48-72 h; max response: hits give low values; note: nearly all actives have a fitted effect of over 60% in size; note: potency is the fitted concentration of half-maximal effect
# How it was run: (§1)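 Compounds were pin-transferred onto cells and incubated 48 or 72 hr at 37 degree Celsius, 95% humidity. CellTiter-Glo was added, plates sat 10 min at room temperature, then ATP-coupled luminescence was imaged as the viability read-out.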
# NIH3T3 = experiment: as above; conditions: Five cell lines viability, CellTiter-Glo ATP luminescence, 48-72 h; max response: hits give low values
# How it was run: as §1
# C33A = experiment: Primary qHTS to identify gynecologic anti-cancer compounds using libraries of approved drugs and bioactive compounds (AID 1345084); conditions: Gynecologic cancer cell panel viability, ATPlite luminescence, 48 h; series mostly up to 57.5 µM; note: nearly all actives have a fitted effect of over 55% in size; note: potency is the fitted concentration of half-maximal effect
# How it was run: (§2)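 Cells, 1,000 per well, plated 16 h, then exposed 48 h at 37 C to compounds. Viability by ATPlite luminescence after 15 min at room temperature.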
# CAOV3 = experiment: as above; conditions: Gynecologic cancer cell panel viability, ATPlite luminescence, 48 h; series mostly up to 57.5 µM
# How it was run: as §2
# CASKI = experiment: as above; conditions: Gynecologic cancer cell panel viability, ATPlite luminescence, 48 h; series mostly up to 57.5 µM
# How it was run: as §2
# Es-2 = experiment: as above; conditions: Gynecologic cancer cell panel viability, ATPlite luminescence, 48 h; series mostly up to 57.5 µM
# How it was run: as §2
# Hek293T = experiment: as above; conditions: Gynecologic cancer cell panel viability, ATPlite luminescence, 48 h, control line for the selectivity index; series mostly up to 57.5 µM
# How it was run: as §2
# JEG-3 = experiment: as above; conditions: Gynecologic cancer cell panel viability, ATPlite luminescence, 48 h; series mostly up to 57.5 µM
# How it was run: as §2
# OV90 = experiment: as above; conditions: Gynecologic cancer cell panel viability, ATPlite luminescence, 48 h; series mostly up to 57.5 µM
# How it was run: as §2
# PA-1 = experiment: as above; conditions: Gynecologic cancer cell panel viability, ATPlite luminescence, 48 h; series mostly up to 57.5 µM
# How it was run: as §2
# Tov-21-G = experiment: as above; conditions: Gynecologic cancer cell panel viability, ATPlite luminescence, 48 h; series mostly up to 57.5 µM
# How it was run: as §2
# Tov112D = experiment: as above; conditions: Gynecologic cancer cell panel viability, ATPlite luminescence, 48 h; series mostly up to 57.5 µM
# How it was run: as §2
# [8] = Primary redox qHTS assay for identification of artifact compounds. (AID 1845223)
# How it was run: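 Redox-cycling detection via DTT (250 uM final) oxidation coupled to Amplex Red (25 uM)/HRP (250 mU/mL) in HBSS. 15 min preincubation plus 30 min after DTT, room temperature. Ex/Em 525/598 nm; 4-parameter Hill fit against DMSO and 10 uM DA3003.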
# Calcium and integrin-binding protein 1 (Homo sapiens), sequence (Q99828 whole entry, looked up): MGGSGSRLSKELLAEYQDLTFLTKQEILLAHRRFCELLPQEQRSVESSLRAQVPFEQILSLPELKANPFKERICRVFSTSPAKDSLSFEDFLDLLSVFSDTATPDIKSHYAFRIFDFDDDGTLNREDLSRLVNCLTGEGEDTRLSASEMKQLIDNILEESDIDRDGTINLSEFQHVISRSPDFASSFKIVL
# Glutathione peroxidase 1 (Homo sapiens), sequence (P07203 whole entry, looked up): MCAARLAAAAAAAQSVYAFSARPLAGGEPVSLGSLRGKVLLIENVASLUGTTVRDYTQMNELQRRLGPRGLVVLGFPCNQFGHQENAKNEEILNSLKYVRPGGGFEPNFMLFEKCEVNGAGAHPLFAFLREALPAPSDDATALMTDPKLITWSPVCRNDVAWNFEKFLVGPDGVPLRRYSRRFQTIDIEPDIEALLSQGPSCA
# Phospholipid hydroperoxide glutathione peroxidase GPX4 (Homo sapiens), sequence (P36969 whole entry, looked up): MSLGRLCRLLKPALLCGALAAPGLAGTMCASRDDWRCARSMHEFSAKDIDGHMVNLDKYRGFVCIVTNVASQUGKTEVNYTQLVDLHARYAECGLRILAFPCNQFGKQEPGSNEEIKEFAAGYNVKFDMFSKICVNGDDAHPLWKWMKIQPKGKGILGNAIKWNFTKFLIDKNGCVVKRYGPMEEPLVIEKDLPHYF
smiles,measurement,setting,value
CC(C)[C@H](NC(=O)c1nn(Cc2ccc(F)cc2)c2ccccc12)C(N)=O,Potency,[1],inactive
same,Potency,[2],inactive
same,Potency,[3],inactive
same,Potency,[4],inactive
same,outcome,[5],inactive
same,Potency,[6],inactive
same,Potency,[7],inactive
same,max response,CRL-7250,-7.52%
same,max response,NIH3T3,-27.5%
same,Potency,C33A,inactive
same,Potency,CAOV3,inactive
same,Potency,CASKI,inactive
same,Potency,Es-2,inactive
same,Potency,Hek293T,inactive
same,Potency,JEG-3,inactive
same,Potency,OV90,inactive
same,Potency,PA-1,inactive
same,Potency,Tov-21-G,inactive
same,Potency,Tov112D,inactive
COc1cc(O)c2c(c1)CCC[C@@H](O)[C@H](O)C(=O)/C=C\C[C@H](C)OC2=O,Potency,[1],inactive
same,Potency,[3],inactive
same,Potency,[4],inactive
same,outcome,[5],inactive
same,Potency,[6],inactive
same,Potency,[7],inactive
same,Potency,CRL-7250,5.08 µM (active)
same,Potency,Hek293T,11.2 µM (active)
same,Potency,PA-1,inactive
same,Potency,Tov-21-G,1.78 µM (active)
CCOc1ccc(Oc2ccc(OCc3cc(F)ccc3F)cc2)c(N)c1,Potency,[1],inactive
same,Potency,[2],inactive
same,Potency,[3],inactive
same,Potency,[4],inactive
same,outcome,[5],inactive
same,Potency,[6],8.44 µM (active)
same,Potency,[7],inactive
same,Potency,[8],inactive
same,outcome,CRL-7250,inactive
same,max response,NIH3T3,-0.81%
same,Potency,C33A,inactive
same,Potency,CAOV3,inactive
same,Potency,CASKI,inactive
same,Potency,Es-2,inactive
same,Potency,Hek293T,inactive
same,Potency,JEG-3,inactive
same,Potency,OV90,inactive
same,Potency,PA-1,inactive
same,Potency,Tov-21-G,inactive
same,Potency,Tov112D,inactive
CN1CCCCC1Cn1cc(C(=O)c2cc([N+](=O)[O-])ccc2I)c2ccccc21 (configuration not stated),Potency,[1],inactive
same,Potency,[2],inactive
same,Potency,[3],inactive
same,Potency,[4],inactive
same,outcome,[5],inactive
same,Potency,[7],inactive
same,Potency,[8],inactive
same,max response,CRL-7250,2.06%
same,outcome,NIH3T3,inactive
same,Potency,C33A,inactive
same,Potency,CAOV3,inactive
same,Potency,CASKI,inactive
same,Potency,Es-2,inactive
same,Potency,Hek293T,inactive
same,Potency,JEG-3,inactive
same,Potency,OV90,inactive
same,Potency,PA-1,inactive
same,Potency,Tov-21-G,inactive
same,Potency,Tov112D,inactive
CC(=O)OC[C@]12[C@H](OC(C)=O)C(=O)[C@@H]3[C@@H](O)[C@@]14O[C@@]3(C)COC(=O)c1cccnc1[C@@H](C)[C@H](C)C(=O)O[C@@H]([C@H](OC(C)=O)[C@@H]2OC(C)=O)[C@]4(C)O,Potency,[1],inactive
same,Potency,[3],inactive
same,outcome,[5],inactive
same,Potency,[6],inactive
same,Potency,[7],inactive
same,Potency,[8],inactive
same,outcome,CRL-7250,inactive
same,max response,NIH3T3,0.381%
same,Potency,C33A,inactive
same,Potency,CAOV3,inactive
same,Potency,CASKI,inactive
same,Potency,Es-2,inactive
same,Potency,Hek293T,inactive
same,Potency,JEG-3,inactive
same,Potency,OV90,inactive
same,Potency,Tov-21-G,inactive
same,Potency,Tov112D,inactive
C#C[C@]1(O)CC[C@H]2[C@@H]3CC[C@H]4Cc5nc6nc7ccccc7n6cc5C[C@]4(C)[C@H]3CC[C@@]21C,Potency,[2],inactive
same,Potency,[3],inactive
same,Potency,[4],inactive
same,outcome,[5],inactive
same,Potency,[6],inactive
same,Potency,[7],inactive
same,Potency,[8],inactive
same,max response,CRL-7250,1.18%
same,Potency,C33A,inactive
same,Potency,CAOV3,inactive
same,Potency,CASKI,inactive
same,Potency,Es-2,inactive
same,Potency,Hek293T,inactive
same,Potency,JEG-3,inactive
same,Potency,OV90,inactive
same,Potency,PA-1,inactive
same,Potency,Tov112D,inactive
CC1=CC2OC3CC(O)[C@](C)([C@@]2(C)C(O)C1=O)[C@]31CO1 (some centres not stated),Potency,[1],inactive
same,Potency,[2],inactive
same,Potency,[3],inactive
same,outcome,[5],inactive
same,Potency,[6],inactive
same,Potency,[7],inactive
same,Potency,[8],inactive
same,Potency,CRL-7250,5.8 µM (active)
same,Potency,NIH3T3,4.11 µM (active)
same,Potency,CAOV3,inactive
same,Potency,Es-2,8.91 µM (active)
same,Potency,Hek293T,3.16 µM (active)
same,Potency,JEG-3,inactive
same,Potency,PA-1,3.16 µM (active)
C[C@]12CC[C@H](O)C[C@@H]1CC[C@@H]1[C@@H]2CC[C@]2(C)C(=O)CC[C@@H]12,Potency,[1],inactive
same,Potency,[2],inactive
same,Potency,[3],inactive
same,Potency,[4],inactive
same,outcome,[5],inactive
same,Potency,[6],inactive
same,Potency,[7],inactive
same,Potency,[8],inactive
same,max response,CRL-7250,-5.26%
same,max response,NIH3T3,-0.109%
same,Potency,C33A,inactive
same,Potency,CAOV3,inactive
same,Potency,CASKI,inactive
same,Potency,Es-2,inactive
same,Potency,Hek293T,inactive
same,Potency,JEG-3,inactive
same,Potency,OV90,inactive
same,Potency,PA-1,inactive
same,Potency,Tov-21-G,inactive
same,Potency,Tov112D,inactive
C[C@]12CC[C@H](O)C[C@@]1(O)CC[C@@H]1[C@@H]2CC[C@]2(C)[C@@H](c3ccc(=O)oc3)CC[C@]12O,Potency,[1],inactive
same,Potency,[6],inactive
same,Potency,[7],inactive
same,Potency,[8],inactive
same,Potency,CRL-7250,0.0052 µM (active)
same,max response,NIH3T3,-7.45%
same,Potency,C33A,inactive
same,Potency,CAOV3,inactive
same,Potency,CASKI,inactive
same,Potency,Es-2,inactive
same,Potency,Hek293T,inactive
same,Potency,JEG-3,inactive
same,Potency,OV90,inactive
same,Potency,PA-1,inactive
same,Potency,Tov-21-G,inactive
same,Potency,Tov112D,inactive
CCN1C[C@]2(COC)CC[C@H](O)[C@@]34C5C[C@@H]6[C@@H](OC)C[C@@](OC(C)=O)(C5[C@@H]6OC(C)=O)[C@H]([C@H](OC)C23)[C@@H]14 (some centres not stated),Potency,[1],inactive
same,Potency,[2],inactive
same,Potency,[3],inactive
same,Potency,[4],inactive
same,outcome,[5],inactive
same,Potency,[6],inactive
same,Potency,[7],inactive
same,Potency,[8],inactive
same,max response,CRL-7250,0.922%
same,max response,NIH3T3,2.14%
same,Potency,C33A,inactive
same,Potency,CAOV3,inactive
same,Potency,CASKI,inactive
same,Potency,Es-2,inactive
same,Potency,Hek293T,inactive
same,Potency,JEG-3,inactive
same,Potency,OV90,inactive
same,Potency,PA-1,inactive
same,Potency,Tov-21-G,inactive
same,Potency,Tov112D,inactive
CN1CCC2=C(C1)c1ccccc1Cc1ccccc12,Potency,[1],inactive
same,Potency,[2],inactive
same,Potency,[3],inactive
same,Potency,[4],inactive
same,outcome,[5],inactive
same,Potency,[6],inactive
same,Potency,[7],inactive
same,Potency,[8],inactive
same,outcome,CRL-7250,inactive
same,max response,NIH3T3,0.135%
same,Potency,C33A,inactive
same,Potency,CAOV3,inactive
same,Potency,CASKI,inactive
same,Potency,Es-2,inactive
same,Potency,Hek293T,inactive
same,Potency,JEG-3,inactive
same,Potency,OV90,inactive
same,Potency,PA-1,inactive
same,Potency,Tov-21-G,inactive
same,Potency,Tov112D,inactive
Cc1ccc2c(c1)[C@H]1CN(C)CC[C@H]1N2C(=O)CSc1nnnn1-c1ccc(Cl)cc1,Potency,[1],inactive
same,Potency,[2],inactive
same,Potency,[3],inactive
same,Potency,[4],inactive
same,outcome,[5],inactive
same,Potency,[6],inactive
same,Potency,[7],inactive
same,Potency,[8],inactive
same,max response,CRL-7250,0.988%
same,outcome,NIH3T3,inactive
same,Potency,C33A,inactive
same,Potency,CAOV3,inactive
same,Potency,CASKI,inactive
same,Potency,Es-2,inactive
same,Potency,Hek293T,inactive
same,Potency,JEG-3,inactive
same,Potency,OV90,inactive
same,Potency,PA-1,inactive
same,Potency,Tov-21-G,inactive
same,Potency,Tov112D,inactive
